According to PubChem BioAssay AID686979 (National Center for Advancing Translational Sciences (NCATS), 2013):
Values joined by “and” are separate entries in the source; they are usually repeats but may differ in a detail not shown here. Equal entries are not always repeated. Among all 420,000 compounds or so, about 50,000 (12%) were called active. About 26% were inconclusive and are not listed. Shown is part of a subset that was picked to be rich in actives. A number with no mark means an inactive call. Calls follow the shape of the dose curve; as a rule, active = well fitted inhibition curve with a large enough effect; inconclusive = small, poorly fitted or top-dose-only effect; inactive = flat fitted curve, though single readings scatter.

Assay: qHTS for Inhibitors of human tyrosyl-DNA phosphodiesterase 1 (TDP1): qHTS in cells in presence of CPT; also: nearly all actives have a fitted effect of over 55% in size
Conditions: chicken DT40 Tdp1-/-;hTDP1 cells + 20 nM CPT, ATP luminescence, 48 h; series mostly up to 46.2 µM; activity change, negative = growth inhibition: at the top concentration
Procedure, shortened: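 Chicken DT40 Tdp1-/- cells stably complemented with human TDP1 were seeded at 400 cells/well in medium containing 20 nM camptothecin, exposed to pin-transferred compounds, and grown at 37 °C for at least 48 hr. Viability was read as ATP luminescence.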
% is scaled to controls: 0 for no effect and ±100 for the full control effect; potency is read from the fitted curve at half-maximal effect.

SMILES	activity change, negative = growth inhibition	Potency
Cc1cc(OCCN2CCCC2)cc(C(C)C)c1	-26.9%	–
COc1ccc(C(=O)Nc2ccc(-n3nncc3-c3ccccc3)cc2)cc1OC	–	3.66 µM (active)
C#CCCCc1nc2ccccc2c(=O)n1N	19.6%	–
Cc1ccc2nc(COc3ccccc3NC(=O)Nc3ccc(F)c(Cl)c3)cc(=O)n2c1	–	11.6 µM (active)
COc1ccc(C2C3=C(OC(C)=O)c4ccccc4C3=Nc3c2c(=O)n(C)c(=O)n3C)cc1 (stereo not drawn)	-17.3%	–
CC1CCCCC1NC(=O)CSc1nnc(-c2ccncc2)n1CCCN(C)C (stereo not drawn)	10.5%	–
Cc1cc2nc(C(F)(F)F)cc(-c3cccs3)n2n1	-2.35%	–
COc1cc(Cl)c(S(=O)(=O)N2CCN(Cc3ccc4c(c3)OCO4)CC2)cc1Cl	-17.7%	–
NS(=O)(=O)c1ccc2nc(NC(=O)CS(=O)(=O)c3ccc(F)cc3)sc2c1	–	inactive
CCOc1ccc(C(C)=O)cc1COC(=O)CNC(=O)c1cccs1	-9.43%	–
CCC(=O)N1c2ccccc2NC2=C(C(=O)CCC2)C1c1ccco1 (stereo not drawn)	25.3%	–
COCCNC(=O)C1CCN(C(=O)C2CC(=O)N(c3ccc(C)cc3)C2)CC1 (stereo not drawn)	10.4%	–
O=S1(=O)CCN(Cc2ccccc2)CC1	-3.67%	–
CC1=NNC(=O)C1CC(=O)N/N=C/c1ccncc1 (stereo not drawn)	1.34%	–
CCOc1ccc(NC(=O)C(=O)NCCc2csc3nc(-c4ccccc4F)nn23)cc1	-6.96%	–
O=C(N/N=C/c1ccc(Cl)c(Cl)c1)c1ccc2nc[nH]c2c1	-76.4%	–
CCN(CC(=O)NCc1cccs1)C(=O)/C=C/c1ccc(C)cc1	-23.4%	–
COc1ccccc1-c1nc(C#N)c(N2CCC(C(N)=O)CC2)o1	-18.9%	–
O=C1C=C(c2ccccc2)CCC1	-1.66%	–
O=C(NCc1ccccc1)C1CCCN(c2nc3ccsc3c(=O)s2)C1 (stereo not drawn)	2.51%	–
O=C(Nc1nnc(CCOCCOCCc2nnc(NC(=O)c3ccco3)s2)s1)c1ccco1	-11.4%	–
COc1ccc(Nc2cc(C)nc(-n3nc(C)cc3C)n2)cc1	–	0.517 µM (active)
COc1ccccc1-c1cc2nc(C)c(CCC(=O)O)c(C)n2n1	4.44%	–

SMILES	activity change, negative = growth inhibition	Potency
Cc1ccc(C(=O)C[n+]2cc(-c3ccccc3)n3c2CCCCC3)cc1	–	5.62 µM (active) and 1.64 µM (active)
COC(=O)C1=CN(Cc2ccc(OC)c(OC)c2)C=C(C(=O)OC)C1c1cccs1	-1.53%	–
O=C(NC1CCCCC1)c1cc(C2CC2)on1	8.81%	–
Cc1ccc(NS(=O)(=O)c2cn(C)c(=O)n(C)c2=O)c(C)c1	-5.84%	–
COCCNC(=O)C(OC(=O)c1cccs1)c1ccc(F)cc1 (stereo not drawn)	2.93%	–
COc1ccc(CC(=O)OC(C)C(=O)Nc2ccc(S(N)(=O)=O)cc2)cc1 (stereo not drawn)	1.71%	–
COc1ccc([C@H]2N[C@]3(CCCN(CC4CCCCC4)C3=O)[C@H]3C(=O)N(C)C(=O)[C@@H]23)cc1	-14.1%	–
COc1ccc(CNS(=O)(=O)c2cc(-c3cc(C)no3)ccc2C(C)C)cc1	–	0.92 µM (active)
Cc1ccc(S(=O)(=O)NCCSc2ccccc2)cc1[N+](=O)[O-]	-12.8%	–
Cc1c(NC(=O)CSc2nnc(-c3cccnc3)n2N)c(=O)n(-c2ccccc2)n1C	4.52%	–
O=C(CCc1ccccc1)Nc1ccnn1C1CCN(Cc2ccc(OCCO)cc2)CC1	6.63%	–
NC(=S)NN=Cc1ccc(OC(=O)COc2cc(Cl)c(Cl)cc2Cl)cn1	–	6.51 µM (active)
CCOC(=O)C1CCN(Cc2ccc(-c3ccccc3)cc2)CC1	6.78%	–
O=C(O)CSc1nccc2ccccc12	-1.02%	–
O=C(Nc1ccccc1)Oc1cccc2cccnc12	–	0.651 µM (active)
O=C(CN1CCOc2ccccc21)N1CCC(Cc2ccccc2)CC1	–	13 µM (active)
CN(C)S(=O)(=O)c1ccc(C(=O)NCC2(N3CCOCC3)CCCCC2)cc1	-27%	–
Cc1ccc(C)c(N2CCN(C(=O)Cn3ncn4cccc4c3=O)CC2)c1	-24.7%	–
CC(=O)N1C(=O)/C(=C2\SC(=S)N(NC(=O)c3ccc(O)cc3)C2=O)c2ccccc21	-9.38%	–
CC1=C(C)CC(C(=O)NNC(=O)c2csc3c2CCC(C(C)(C)C)C3)C(C(=O)O)C1 (stereo not drawn)	3.49%	–
CCOC(=O)N1CCN(C(=O)c2cn(C)c3ccc(S(=O)(=O)N(CC)CC)cc3c2=O)CC1	-4.93%	–
O=C(CSc1oc(-c2ccccc2)nc1S(=O)(=O)c1ccc(Br)cc1)NC1CCCCC1	1.11%	–
Cn1c(CCN2CCN(c3ccccn3)CC2)nc2cc(NS(=O)(=O)c3ccc(F)cc3)ccc21	–	16.4 µM (active)

SMILES	activity change, negative = growth inhibition	Potency
CNS(=O)(=O)c1cccc(C(=O)OCC(=O)N2c3ccccc3NC(=O)C2(C)C)c1	-1.39%	–
O=C(NCCc1nnc2ccc(SCC(=O)N3CCOCC3)nn12)c1ccccc1	19.8%	–
Cc1ccc(S(=O)(=O)NCC(=O)N2CCOCCOCCOCCOCC2)cc1	2.53%	–
CCOC(=O)c1c(NC(=O)c2ccc(S(=O)(=O)N3CCCC(C)C3)cc2)sc2c1CCN(C(C)C)C2 (stereo not drawn)	–	8.2 µM (active)
COC(=O)c1c(C)oc(C)c1S(=O)(=O)NCc1ccc(Cl)cc1	-20.3%	–
O=C(N/N=C/c1ccc(O)c2ccccc12)c1cccnc1	-13.9%	–
CN(C(=O)c1ccc2c(c1)N(Cc1cccc(Cl)c1)C(=O)c1ccccc1S2=O)C1CCCCC1 (stereo not drawn)	–	18.4 µM (active)
Cc1ccc2nc3c(cc(C(=O)NC4CCCCC4)c(=N)n3C(C)C)c(=O)n2c1	6.44%	–
COc1ccc(OC)c(Cc2nnc(CCC(=O)NC3CCCC3)o2)c1	24.7%	–
Cc1csc2nc(COC(=O)c3cccc(N(C)C)c3)cc(=O)n12	-24.8%	–
Cc1ccc(Cc2cnc(N)s2)o1	-11.8%	–
C=CCOC(=O)C1=C[C@H](c2ccc(Br)cc2)C[C@H](OCCCCO)O1	-10.5%	–
CCOC(=O)C1=C(C)c2ccccc2OC1(C)C(=O)OCC (stereo not drawn)	-15.8%	–
O=C(Nc1cccnc1)c1cc(Cl)ccc1Cl	-4.97%	–
Cc1ccc(NC(=O)C(C)c2cccc(C(=O)c3ccccc3)c2)cc1 (stereo not drawn)	–	14.6 µM (active)
CCOc1nc(-c2ccc(OC)cc2)ccc1-c1noc(-c2cc(OC)c(OC)c(OC)c2)n1	–	5.17 µM (active)
Nc1nc(COC(=O)CCC(=O)c2ccc(Cl)cc2)nc(Nc2ccccc2)n1	-24.3%	–
COc1ccccc1C(=O)NC(=O)COC(=O)c1ccco1	17.6%	–
O=C(CCCCn1c(=O)[nH]c2ccccc2c1=O)NCc1ccc2c(c1)OCO2	-19.6%	–
Cc1ccc2c(c1)N(C(=O)CCC(=O)NCc1cccnc1)CCO2	-6.02%	–
CCCc1nc(SCC(=O)Nc2ccccc2OC)c2c(=O)n(C)c(=O)n(C)c2n1	–	14.6 µM (active)
O=C(Nc1ccc(F)cc1)C1CCCN(S(=O)(=O)c2ccc(-n3cnnn3)cc2)C1 (stereo not drawn)	-2.27%	–
